In PubChem BioAssay (NCATS):
“And” between values parts separate entries of the source, which are not always exact repeats. Equal entries are not always repeated. Inconclusive results are not listed. Where a call stands in place of a potency, no number is given. More than one record can exist for a structure, and the calls need not agree. The source made the active and inactive calls. Unless noted, calls follow the shape of the dose curve; as a rule, active = well fitted curve in the direction sought with a large enough effect; inconclusive = small, poorly fitted or top-dose-only effect, or another doubt; inactive = no such curve, though single readings can be large; an effect the other way counts as inactive or inconclusive.

How the values were obtained:
[1] = molecular target: D(1A) dopamine receptor (Homo sapiens) (UniProt P21728); test: HTS Assay for Allosteric Agonists of the Human D1 Dopamine Receptor: Primary Screen for Antagonists (AID 488983);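 also: calcium flux response to an EC80 dopamine challenge measured with no-wash dye; nearly all actives have a fitted effect of over 65% in size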; also: potency is read from the fitted curve at half-maximal effect
Method in brief: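 Cells are induced with tetracycline and incubated overnight at 30 C, then loaded with calcium dye for 30 to 90 minutes at room temperature. Compound addition is followed by a 180 s read, then an EC80 dopamine addition and another 180 s read.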

[2] = Validation screen for small molecules that induce genotoxicity in human embryonic kidney (HEK293T) cells expressing luciferase-tagged ELG1 (AID 493106)
Method in brief: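 Luminescence from an ELG1-luciferase fusion serves as the read-out, rising when genetic stress elevates ELG1 protein. HEK293T reporter cells (2,000 per well) received 23 nL compound, incubated 16 hr at 37 °C, then ONE-Glo for 30 min at room temperature.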

[3] = molecular target: ATPase family AAA domain-containing protein 5 (Homo sapiens) (UniProt Q96QE3); test: Validation screen for small molecules that inhibit ELG1-dependent DNA repair in human embryonic kidney (HEK293T) cells expressing luciferase-tagged ELG1 (AID 493107);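 also: cells co-treated with the DNA-damaging agent 5-fluorouridine alongside compound; series mostly up to about 46 µM; inhibitors lower the ELG1-luciferase luminescence signal; nearly all actives have a fitted effect of over 70% in size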
Method in brief: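 Luminescence from ONE-Glo, developed 30 min at room temperature, served as read-out of ELG1-luciferase levels. Beforehand, reporter HEK293T cells received 5-fluorouridine plus test compound for 16 hr at 37 °C.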

[4] = molecular target: Thyrotropin-releasing hormone receptor (Homo sapiens) (UniProt P34981); test: qHTS for Small Molecule Agonists and Allosteric Enhancers of Human TRH Receptor: Validation Screen for Agonists (AID 493127;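 active = calcium activation more than 3 SD above the typical response in the agonist read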;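 also: intracellular calcium rise by fluo-8 fluorescence before TRH EC20 addition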); details: TRH receptor agonist cell assay; at 2 µM; stronger effect = higher value
Method in brief: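 Cells 2000/well, 10% FCS, 18 h 33.5C/5% CO2 → fluo-8 Ca dye, RT 30 min–1.5 h → FDSS baseline 10 × 1 s → compound added → 230 cycles (1 s/cycle) agonist mode. TRH controls.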

[5] = Nrf2 qHTS screen for inhibitors: Validation (AID 493153; active = well fitted inhibition curve with a large enough effect in the main read-out, with a control signal flat, not every such curve was filed as active); details: Potency: luciferase luminescence; viability change: measured here: cytotoxicity max response
Method in brief: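 Luminescence from an ARE-firefly luciferase reporter in A549 cells gives Nrf2 inhibition; an earlier CellTiter-Fluor fluorescent read flags cytotoxicity. Cells in 5% FBS OPTI-MEM received compound dilution series for 18-24 h at 37°C.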

[6] = qHTS for Inhibitors of Cell Surface uPA Generation: Validation Assay (AID 493164)
Method in brief: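 RAW 264.7 cells (4000/well) were plated overnight, then exposed for 18 h at 37 C, 5% CO2 to compounds in a 7-point 1:5 titration (2.45 nM–38.3 uM final). Intracellular ATP was read by ATP-Lite luminescence.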

[7] = molecular target: Galactokinase (Homo sapiens) (UniProt P51570); test: qHTS Validation Assay for Inhibitors of Human Galactokinase (GALK) (AID 493189)
Method in brief: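 GALK (5 nM) with 35 uM ATP and 100 uM galactose in HEPES pH 8.0 with MgCl2, NaCl, DTT and BSA. Reaction ran 1 h at room temperature. Residual ATP read by Kinase-Glo Plus luminescence.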

[8] = Validation screen for small molecules that induce DNA re-replication in SW480 colon adenocarcinoma cells (AID 504364)
Method in brief: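 250 cells/well; compound pinned in; 48 hr, 37 C, 5% CO2; Hoechst added, 40 min; nuclear fluorescence imaged, 405 ex / 500-530 em; re-replication scored as increase in high-intensity nuclei.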

[9] = molecular target: Peptidyl-prolyl cis-trans isomerase NIMA-interacting 1 (Homo sapiens) (UniProt Q13526); test: qHTS Validation Assay to Find Inhibitors of Pin1 (AID 504536; active = well fitted inhibition curve with a large enough effect in the polarisation, with a control signal flat, not every such curve was filed as active; the % refers to the polarisation)
Method in brief: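 Fluorescence polarization competition: compounds (titration) displace HiFluor-488-labeled Pin1-1b peptide from Pin1 (0.3 uM final) in pH 7.5 HEPES buffer with DTT, 10 min at room temperature; %Activity normalized to no-enzyme wells, curves fitted.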

[10] = molecular target: Phosphoglycerate kinase, glycosomal (Trypanosoma brucei brucei) (UniProt P07378); test: qHTS Validation Assay to Find Inhibitors of Phosphoglycerate Kinase (AID 504547)
Method in brief: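 Substrate/PGK mix plus compound; reaction started with GAPDH (100nM final) to form 1,3-BPG; 60 min RT; Kinase-Glo Plus 10 min; luminescence. TEA 100mM pH 7.6, MgCl2 5mM, Tween-20 0.01%.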

[11] = molecular target: phosphoglycerate mutase (Leishmania major) (UniProt Q4Q090); test: qHTS Validation Assay to Find Inhibitors of Phosphoglycerate Mutase (AID 504548);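 also: end-point luminescence from Kinase-GloPlus after the PGAM reaction; series mostly up to about 58 µM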
Method in brief: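 L. major PGAM (1.25nM final) was added to substrate buffer and pinned compound, incubated 45 minutes at room temperature, then Kinase-GloPlus added; luminescence read after 10 minutes. Buffer: 100 mM TEA pH 7.6, 5 mM MgCl2, 0.01% Tween-20.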

[12] = molecular target: Ubiquitin carboxyl-terminal hydrolase 1 (Homo sapiens) (UniProt O94782); test: Inhibitors of USP1/UAF1: Pilot qHTS (AID 504865); also: nearly all actives have a fitted effect of over 35% in size; also: potency is read from the fitted curve at half-maximal effect
Method in brief: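 USP1/UAF1 complex at 1 nM preincubated 15 min at room temperature with compound, then Ub-Rho substrate added at 150 nM final. Fluorescence (480/540 nm) read kinetically in 50 mM HEPES pH 7.8, 0.5 mM EDTA, 1 mM TCEP, 0.1 mg/ml BSA, 0.01% Tween-20.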

[13] = qHTS for Inhibitors of ATXN expression: Validation of Cytotoxic Assay (AID 588349); also: potency is read from the fitted curve at half-maximal effect
Method in brief: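 Read-out: ATP-based luminescence (CellTiter Glo) reflecting viability of HEK293 cells after 72 hr incubation at 37 degrees C with a concentration series of each compound.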

[14] = qHTS for Inhibitors of ATXN expression: Validation (AID 588378); also: nearly all actives have a fitted effect of over 75% in size; also: potency is read from the fitted curve at half-maximal effect
Method in brief: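 HEK293 cells carrying ATXN2-firefly luciferase reporter, treated with compound 24 h at 37 °C. Viability read first by CellTiter-Fluor (405/525 nm), then reporter expression by Bright-Glo luminescence; controls were a known ATXN2 expression inhibitor and a luciferase inhibitor.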

[15] = molecular target: ATP-dependent 6-phosphofructokinase (Trypanosoma brucei brucei) (UniProt O15648); test: qHTS Assay to Find Inhibitors of T. brucei phosphofructokinase: hit validation (AID 492961);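 also: luminescence reports ADP formed as PFK phosphorylates fructose-6-phosphate with ATP; series mostly up to about 51 µM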
Method in brief: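 PFK 1.25 nM, F6P 0.5 mM, ATP 0.1 mM, MgCl2 5 mM, 0.1 M TEA pH 8.0, Tween20 0.01%, BSA 0.1%; 45 min RT. ADP-Glo two-step detection, luminescence. qHTS titration; curve fitting with curve-class categorization.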

[16] = molecular target: DNA dC->dU-editing enzyme APOBEC-3G (Homo sapiens) (UniProt Q9HC16); test: qHTS for inhibitors of Vif-A3G interactions: Validation (AID 588379)
Method in brief: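 HeLa cells stably expressing Vif and A3G-eYFP, 700 cells/well, incubated overnight at 37 deg C, then exposed to compound overnight at 37 deg C. Inhibition of Vif-mediated degradation read as increased yellow fluorescence (Ex 488/Em 500-530) by laser-scanning cytometry.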

ATP-dependent 6-phosphofructokinase (Trypanosoma brucei brucei), sequence (O15648 whole entry, looked up): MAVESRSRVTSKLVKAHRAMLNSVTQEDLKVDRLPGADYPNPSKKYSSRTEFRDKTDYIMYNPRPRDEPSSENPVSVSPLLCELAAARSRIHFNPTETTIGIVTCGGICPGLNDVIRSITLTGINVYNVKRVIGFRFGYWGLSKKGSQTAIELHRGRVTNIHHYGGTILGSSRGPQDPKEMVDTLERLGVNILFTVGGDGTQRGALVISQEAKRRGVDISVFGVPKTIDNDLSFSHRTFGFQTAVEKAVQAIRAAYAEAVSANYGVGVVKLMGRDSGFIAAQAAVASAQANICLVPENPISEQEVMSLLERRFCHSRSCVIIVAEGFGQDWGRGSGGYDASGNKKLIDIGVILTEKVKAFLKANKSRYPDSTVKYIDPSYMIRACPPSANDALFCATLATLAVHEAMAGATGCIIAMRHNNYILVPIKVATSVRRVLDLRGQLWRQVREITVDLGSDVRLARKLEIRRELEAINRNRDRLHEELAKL
Thyrotropin-releasing hormone receptor (Homo sapiens), sequence (P34981 whole entry, looked up): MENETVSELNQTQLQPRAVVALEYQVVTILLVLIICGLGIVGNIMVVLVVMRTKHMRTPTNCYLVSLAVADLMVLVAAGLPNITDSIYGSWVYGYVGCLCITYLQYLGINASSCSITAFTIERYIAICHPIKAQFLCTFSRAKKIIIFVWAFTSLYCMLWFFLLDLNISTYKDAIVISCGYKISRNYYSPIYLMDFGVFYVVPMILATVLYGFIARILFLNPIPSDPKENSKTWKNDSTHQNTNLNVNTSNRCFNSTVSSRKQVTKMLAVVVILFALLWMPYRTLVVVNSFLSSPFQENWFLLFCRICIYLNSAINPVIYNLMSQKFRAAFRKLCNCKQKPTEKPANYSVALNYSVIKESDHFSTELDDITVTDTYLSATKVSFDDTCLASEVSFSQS
Ubiquitin carboxyl-terminal hydrolase 1 (Homo sapiens), sequence (O94782 whole entry, looked up): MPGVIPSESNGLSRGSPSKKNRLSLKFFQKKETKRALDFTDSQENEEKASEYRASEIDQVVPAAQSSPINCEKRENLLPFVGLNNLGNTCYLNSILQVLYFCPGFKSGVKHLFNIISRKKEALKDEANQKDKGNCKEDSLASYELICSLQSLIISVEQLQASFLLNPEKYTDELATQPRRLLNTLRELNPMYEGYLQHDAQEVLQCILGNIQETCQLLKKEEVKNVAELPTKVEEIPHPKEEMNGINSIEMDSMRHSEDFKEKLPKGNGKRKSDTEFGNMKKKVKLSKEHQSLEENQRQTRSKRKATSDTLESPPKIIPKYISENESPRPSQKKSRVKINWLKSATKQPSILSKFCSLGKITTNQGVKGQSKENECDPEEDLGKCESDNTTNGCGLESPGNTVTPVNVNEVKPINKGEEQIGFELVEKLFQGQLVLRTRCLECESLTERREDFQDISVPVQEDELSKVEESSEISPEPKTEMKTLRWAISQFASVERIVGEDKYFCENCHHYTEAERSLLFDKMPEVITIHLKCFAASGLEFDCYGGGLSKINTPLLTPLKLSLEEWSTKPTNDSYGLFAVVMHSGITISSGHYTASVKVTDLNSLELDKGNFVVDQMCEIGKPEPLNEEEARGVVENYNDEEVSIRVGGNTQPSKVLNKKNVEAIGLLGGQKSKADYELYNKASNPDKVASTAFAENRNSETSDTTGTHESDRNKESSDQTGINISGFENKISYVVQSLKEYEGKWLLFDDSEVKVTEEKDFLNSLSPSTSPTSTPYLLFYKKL
ATPase family AAA domain-containing protein 5 (Homo sapiens), sequence (Q96QE3 whole entry, looked up, the tested form may be a part): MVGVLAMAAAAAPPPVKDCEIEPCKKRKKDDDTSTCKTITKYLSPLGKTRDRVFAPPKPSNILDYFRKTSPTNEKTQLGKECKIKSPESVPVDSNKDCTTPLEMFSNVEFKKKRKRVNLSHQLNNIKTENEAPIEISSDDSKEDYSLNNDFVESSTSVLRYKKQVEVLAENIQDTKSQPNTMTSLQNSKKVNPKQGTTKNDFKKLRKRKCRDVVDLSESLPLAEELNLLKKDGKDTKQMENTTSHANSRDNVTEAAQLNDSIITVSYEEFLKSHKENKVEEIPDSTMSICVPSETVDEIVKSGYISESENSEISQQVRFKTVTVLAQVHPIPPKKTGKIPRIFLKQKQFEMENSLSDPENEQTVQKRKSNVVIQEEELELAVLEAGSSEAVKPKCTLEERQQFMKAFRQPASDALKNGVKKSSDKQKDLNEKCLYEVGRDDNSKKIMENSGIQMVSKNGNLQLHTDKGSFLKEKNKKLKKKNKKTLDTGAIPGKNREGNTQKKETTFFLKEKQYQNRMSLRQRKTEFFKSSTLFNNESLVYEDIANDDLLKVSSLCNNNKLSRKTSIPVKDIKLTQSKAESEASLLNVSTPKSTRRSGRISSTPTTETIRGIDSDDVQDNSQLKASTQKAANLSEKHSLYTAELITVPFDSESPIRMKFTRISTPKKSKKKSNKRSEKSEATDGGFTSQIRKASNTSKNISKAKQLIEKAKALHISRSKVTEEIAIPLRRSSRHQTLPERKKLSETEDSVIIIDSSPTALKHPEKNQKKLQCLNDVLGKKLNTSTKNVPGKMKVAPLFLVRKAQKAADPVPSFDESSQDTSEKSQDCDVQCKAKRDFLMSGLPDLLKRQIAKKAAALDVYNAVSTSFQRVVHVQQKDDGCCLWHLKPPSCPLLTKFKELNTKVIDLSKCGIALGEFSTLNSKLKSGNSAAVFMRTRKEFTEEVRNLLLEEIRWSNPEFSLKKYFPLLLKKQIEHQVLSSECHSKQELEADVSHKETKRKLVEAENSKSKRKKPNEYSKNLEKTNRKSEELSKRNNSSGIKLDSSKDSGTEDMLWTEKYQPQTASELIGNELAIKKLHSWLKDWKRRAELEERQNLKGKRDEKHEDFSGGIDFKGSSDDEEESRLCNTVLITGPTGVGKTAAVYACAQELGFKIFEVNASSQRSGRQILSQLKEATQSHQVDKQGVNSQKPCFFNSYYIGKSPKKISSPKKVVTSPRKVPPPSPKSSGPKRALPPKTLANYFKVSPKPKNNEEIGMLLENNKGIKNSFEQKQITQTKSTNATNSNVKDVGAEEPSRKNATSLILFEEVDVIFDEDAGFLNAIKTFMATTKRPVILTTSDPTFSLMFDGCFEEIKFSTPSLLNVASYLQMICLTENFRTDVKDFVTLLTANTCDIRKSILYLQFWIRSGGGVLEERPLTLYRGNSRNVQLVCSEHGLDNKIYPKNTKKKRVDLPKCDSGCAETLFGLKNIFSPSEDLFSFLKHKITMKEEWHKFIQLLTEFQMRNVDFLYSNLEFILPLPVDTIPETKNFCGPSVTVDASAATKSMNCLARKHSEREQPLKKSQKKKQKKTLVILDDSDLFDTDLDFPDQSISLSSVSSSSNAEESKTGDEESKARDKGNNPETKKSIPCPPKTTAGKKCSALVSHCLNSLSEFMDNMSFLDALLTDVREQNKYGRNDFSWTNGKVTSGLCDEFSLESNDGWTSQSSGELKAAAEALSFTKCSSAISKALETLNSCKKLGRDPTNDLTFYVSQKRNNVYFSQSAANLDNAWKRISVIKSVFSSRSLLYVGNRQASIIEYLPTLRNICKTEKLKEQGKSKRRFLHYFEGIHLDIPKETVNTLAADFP
phosphoglycerate mutase (Leishmania major), sequence (Q4Q090 1-553): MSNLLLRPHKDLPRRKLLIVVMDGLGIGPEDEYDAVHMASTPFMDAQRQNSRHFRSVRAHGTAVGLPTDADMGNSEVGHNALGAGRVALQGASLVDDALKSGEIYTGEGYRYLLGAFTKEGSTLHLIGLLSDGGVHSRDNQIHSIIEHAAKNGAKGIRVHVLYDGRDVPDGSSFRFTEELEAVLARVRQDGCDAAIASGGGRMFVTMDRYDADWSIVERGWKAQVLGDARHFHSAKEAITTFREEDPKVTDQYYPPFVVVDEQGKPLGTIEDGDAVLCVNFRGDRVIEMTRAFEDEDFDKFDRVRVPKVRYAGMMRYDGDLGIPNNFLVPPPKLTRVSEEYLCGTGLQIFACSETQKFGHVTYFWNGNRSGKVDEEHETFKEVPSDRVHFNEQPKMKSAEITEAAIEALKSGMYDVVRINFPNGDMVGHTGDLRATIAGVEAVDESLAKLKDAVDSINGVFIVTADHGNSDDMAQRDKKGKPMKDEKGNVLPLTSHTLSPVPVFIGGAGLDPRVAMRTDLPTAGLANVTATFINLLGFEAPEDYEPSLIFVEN
DNA dC->dU-editing enzyme APOBEC-3G (Homo sapiens), sequence (Q9HC16 whole entry, looked up): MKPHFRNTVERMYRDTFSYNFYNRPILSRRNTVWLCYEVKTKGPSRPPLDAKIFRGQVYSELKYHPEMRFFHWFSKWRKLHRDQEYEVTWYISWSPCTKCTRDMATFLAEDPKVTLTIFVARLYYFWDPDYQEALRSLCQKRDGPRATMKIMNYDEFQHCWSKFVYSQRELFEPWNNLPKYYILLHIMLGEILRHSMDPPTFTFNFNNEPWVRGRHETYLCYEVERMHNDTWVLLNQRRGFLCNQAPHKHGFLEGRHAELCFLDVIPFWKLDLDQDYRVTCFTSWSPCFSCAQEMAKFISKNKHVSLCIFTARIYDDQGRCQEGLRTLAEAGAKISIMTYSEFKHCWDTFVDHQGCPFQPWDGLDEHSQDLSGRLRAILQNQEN
Peptidyl-prolyl cis-trans isomerase NIMA-interacting 1 (Homo sapiens), sequence (Q13526 whole entry, looked up): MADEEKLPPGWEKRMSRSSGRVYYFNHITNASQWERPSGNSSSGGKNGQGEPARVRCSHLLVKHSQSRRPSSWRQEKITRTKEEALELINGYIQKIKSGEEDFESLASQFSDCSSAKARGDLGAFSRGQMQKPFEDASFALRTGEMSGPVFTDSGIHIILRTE
Galactokinase (Homo sapiens), sequence (P51570 whole entry, looked up): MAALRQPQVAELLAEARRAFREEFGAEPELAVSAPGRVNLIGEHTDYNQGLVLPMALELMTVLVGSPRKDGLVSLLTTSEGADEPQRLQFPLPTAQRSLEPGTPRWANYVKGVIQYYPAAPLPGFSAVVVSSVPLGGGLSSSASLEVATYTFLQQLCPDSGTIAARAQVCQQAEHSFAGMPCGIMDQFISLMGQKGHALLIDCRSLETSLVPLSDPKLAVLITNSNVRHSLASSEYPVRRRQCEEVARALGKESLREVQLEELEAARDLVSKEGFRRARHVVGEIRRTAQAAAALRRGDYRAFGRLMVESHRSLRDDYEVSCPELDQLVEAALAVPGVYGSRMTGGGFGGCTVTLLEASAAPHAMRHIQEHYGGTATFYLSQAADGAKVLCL

## CC(=O)OCC(=O)[C@@]1(O)CC[C@H]2[C@@H]3CCC4=CC(=O)CC[C@]4(C)[C@H]3C(=O)C[C@@]21C
[1]
  Potency: inactive
[2]
  Potency: inactive
[3]
  outcome: inactive
[4]
  activation: 1.06% (inactive)
[5]
  Potency: inactive
  viability change: 3.82%
[6]
  outcome: inactive
[7]
  outcome: inactive
[8]
  outcome: inactive
[9]
  outcome: inactive
[10]
  outcome: inactive
[11]
  outcome: inactive
[12]
  Potency: inactive
[13]
  Potency: inactive
[14]
  Potency: inactive

## NC(=O)c1ncn([C@@H]2O[C@H](CO)[C@@H](O)[C@H]2O)n1
[1]
  Potency: inactive
[2]
  Potency: inactive
[3]
  outcome: inactive
[4]
  activation: 0.875% (inactive)
[8]
  outcome: inactive
[9]
  outcome: inactive
[13]
  Potency: inactive

## CSc1ccc2c(c1)C(N1CCN(C)CC1)Cc1ccccc1S2 (stereo not given)
[1]
  Potency: 0.316 µM (active)
[15]
  Potency: inactive
[2]
  Potency: inactive
[4]
  activation: 5.38% (inactive)
[5]
  Potency: inactive
  viability change: -13.4%
[6]
  outcome: inactive
[7]
  outcome: inactive
[8]
  outcome: inactive
[9]
  outcome: inactive
[10]
  outcome: inactive
[11]
  outcome: inactive
[13]
  Potency: 31.6 µM (active)
[14]
  Potency: 14.1 µM (active)

## CC(C)(C(=O)O)c1ccc(C(O)CCCN2CCC(C(O)(c3ccccc3)c3ccccc3)CC2)cc1 (stereo not given)
[1]
  Potency: inactive
[2]
  Potency: inactive
[3]
  outcome: inactive
[4]
  activation: -0.125% (inactive)
[5]
  Potency: inactive
  viability change: 5.93%
[6]
  outcome: inactive
[8]
  outcome: inactive
[9]
  outcome: inactive
[10]
  outcome: inactive
[11]
  outcome: inactive
[13]
  Potency: inactive
[14]
  Potency: inactive

## C#CCN(C)Cc1ccccc1
[1]
  Potency: inactive
[15]
  Potency: inactive
[2]
  Potency: inactive
[3]
  outcome: inactive
[4]
  activation: 0.562% (inactive)
[5]
  Potency: inactive
  viability change: 1.01%
[6]
  outcome: inactive
[7]
  outcome: inactive
[8]
  outcome: inactive
[9]
  outcome: inactive
[10]
  outcome: inactive
[11]
  outcome: inactive
[13]
  Potency: inactive
[14]
  Potency: inactive

## CC(C)NC[C@H](O)c1ccc(O)c(O)c1
[1]
  Potency: inactive
[2]
  Potency: inactive
[3]
  outcome: inactive
[4]
  activation: -0.125% (inactive) and 0.875% (inactive)
[5]
  Potency: inactive
  viability change: 2.86% and 6.15%
[6]
  outcome: inactive
[7]
  outcome: inactive
[8]
  outcome: inactive
[9]
  outcome: inactive
[10]
  outcome: inactive
[11]
  outcome: inactive
[13]
  Potency: inactive
[16]
  outcome: inactive

## CN(C)CCOC(C)(c1ccccc1)c1ccccn1 (stereo not given)
[1]
  Potency: inactive
[2]
  Potency: inactive
[3]
  outcome: inactive
[5]
  Potency: inactive
  viability change: -4.35%
[6]
  outcome: inactive
[7]
  outcome: inactive
[8]
  outcome: inactive
[9]
  outcome: inactive
[10]
  outcome: inactive
[11]
  outcome: inactive
[13]
  Potency: inactive
[14]
  Potency: inactive

## C=Cc1c(C)c2cc3[nH]c(cc4nc(cc5nc(cc1[nH]2)C(C)=C5CCC(=O)O)C(CCC(=O)O)=C4C)c(C)c3C=C
[1]
  Potency: inactive
[15]
  Potency: inactive
[2]
  Potency: inactive
[3]
  outcome: inactive
[4]
  activation: 0.125% (inactive)
[6]
  outcome: inactive
[7]
  outcome: inactive
[8]
  outcome: inactive
[10]
  outcome: inactive
[11]
  outcome: inactive
[12]
  Potency: inactive and 50.1 µM (active)
[14]
  Potency: inactive

## OCc1cc(C(O)CNCCCCCCOCCCCc2ccccc2)ccc1O (stereo not given)
[1]
  Potency: inactive
[15]
  Potency: inactive
[2]
  Potency: inactive
[3]
  outcome: inactive
[4]
  activation: -0.25% (inactive)
[6]
  outcome: inactive
[7]
  outcome: inactive
[8]
  outcome: inactive
[9]
  outcome: inactive
[10]
  outcome: inactive
[11]
  outcome: inactive

## CC1=C(CC(=O)O)c2cc(F)ccc2/C1=C\c1ccc(S(C)=O)cc1 (stereo not given)
[1]
  Potency: inactive
[15]
  Potency: inactive
[2]
  Potency: inactive
[3]
  outcome: inactive
[5]
  Potency: inactive
  viability change: -1.89%
[6]
  outcome: inactive
[7]
  outcome: inactive
[8]
  outcome: inactive
[9]
  outcome: inactive
[10]
  outcome: inactive
[11]
  outcome: inactive
[12]
  Potency: inactive
[13]
  Potency: inactive
[14]
  Potency: inactive
[16]
  outcome: inactive

## Nc1cc(=O)[nH]c(N)n1
[1]
  Potency: inactive
[2]
  Potency: inactive
[3]
  outcome: inactive
[4]
  activation: 1.31% (inactive)
[5]
  Potency: inactive
  viability change: 1.17%
[6]
  outcome: inactive
[7]
  outcome: inactive
[8]
  outcome: inactive
[9]
  outcome: inactive
[10]
  outcome: inactive
[11]
  outcome: inactive
[12]
  Potency: inactive
[13]
  Potency: inactive
[14]
  Potency: inactive
[16]
  outcome: inactive

## O=C1N=C(O)CN1/N=C/c1ccc(-c2ccc([N+](=O)[O-])cc2)o1
[1]
  Potency: inactive
[2]
  Potency: inactive
[3]
  outcome: inactive
[5]
  Potency: inactive
  viability change: -12.1%
[6]
  outcome: inactive
[7]
  outcome: inactive
[8]
  outcome: inactive
[9]
  outcome: inactive
[10]
  outcome: inactive
[11]
  outcome: inactive
[12]
  Potency: inactive
[13]
  Potency: inactive
[14]
  Potency: inactive
